The source of these data is PubChem BioAssay AID602438 (Sanford-Burnham Center for Chemical Genomics, 2012).

The campaign covered roughly 360,000 compounds. About 3,100 (0.86%) were called active. The full list was thinned out, with actives kept by preference. Unmarked numbers belong to inactive results.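 How the source made its calls: active means inhibition or corrected inhibition above about 18%, plus a signal ratio from 0.5 to 1.5 (limit read from the data, passing the limit was not always enough); inactive means the rest.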

Neuropilin-1 (Homo sapiens), sequence (O14786 whole entry, looked up): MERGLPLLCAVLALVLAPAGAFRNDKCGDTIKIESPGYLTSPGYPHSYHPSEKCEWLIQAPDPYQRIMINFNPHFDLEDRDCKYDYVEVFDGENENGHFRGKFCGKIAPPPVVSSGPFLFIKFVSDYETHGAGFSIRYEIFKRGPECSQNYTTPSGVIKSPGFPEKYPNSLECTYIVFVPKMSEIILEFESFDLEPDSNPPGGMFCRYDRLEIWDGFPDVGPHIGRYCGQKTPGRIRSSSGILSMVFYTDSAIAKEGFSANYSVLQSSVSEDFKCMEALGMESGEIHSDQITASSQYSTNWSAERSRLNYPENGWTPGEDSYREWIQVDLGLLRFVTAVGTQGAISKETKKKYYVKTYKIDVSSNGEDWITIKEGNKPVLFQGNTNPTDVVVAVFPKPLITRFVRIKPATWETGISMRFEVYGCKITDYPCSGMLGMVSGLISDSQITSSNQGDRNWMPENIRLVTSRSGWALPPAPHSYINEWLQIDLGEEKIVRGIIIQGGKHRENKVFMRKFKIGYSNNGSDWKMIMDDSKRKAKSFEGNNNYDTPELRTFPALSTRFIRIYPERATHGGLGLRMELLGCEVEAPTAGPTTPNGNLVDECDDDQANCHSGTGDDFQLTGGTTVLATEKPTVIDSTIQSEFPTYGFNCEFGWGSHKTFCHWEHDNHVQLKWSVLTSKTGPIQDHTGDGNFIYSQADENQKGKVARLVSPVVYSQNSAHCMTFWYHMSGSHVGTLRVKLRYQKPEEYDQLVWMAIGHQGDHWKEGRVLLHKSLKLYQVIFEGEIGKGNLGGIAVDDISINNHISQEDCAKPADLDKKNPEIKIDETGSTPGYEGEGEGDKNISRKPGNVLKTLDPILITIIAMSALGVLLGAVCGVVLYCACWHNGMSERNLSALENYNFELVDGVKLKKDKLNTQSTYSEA

This test concerns the target Neuropilin-1 (Homo sapiens) (UniProt O14786). As to the kind of experiment: NRP-1/CendR peptide interaction modulators – biochemical, fluorescence polarization, uHTS, primary screen (AID 602438). Particulars: FAM-RPARPAR peptide binding to NRP-1, fluorescence polarization; at 25 µM; stronger effect = higher value. (In general: Polarisation of emitted light reports the rotation of a fluorescent probe.)
For `CCOC(=O)c1ccn(S(=O)(=O)c2ccc(C)cc2)c1-c1ccccc1`, the inhibition was -9.6%.
For `COCn1c(C(O)c2ccccc2)cc2ccccc21` (centres undefined) the value was 8.1%.
For `COCC(=O)Nc1cc(C(=O)OC)cc(C(=O)OC)c1` the value was 5.2%; for `CCOc1ccc(S(=O)(=O)NCCC(=O)NCC(C)(C)N2CCOCC2)cc1`, -3.6%; for `NNC(=O)C1CCCn2c1nc1sc3c(c1c2=O)CCCC3` (centres undefined), 1.2%.
In the case of `COC(=O)CCCC1=CC2=CC(=O)C(C)(OC(=O)c3cccs3)C(=O)C2=CN1c1cccc(C#N)c1` (centres undefined), the inhibition is -18.7%.
On to `O=C(CN1CCN(Cc2ccc(F)cc2Cl)C1=O)NCc1cccs1`, for which the inhibition is -1.9%.
For `CCCCn1nnnc1C(c1cc2ccccc2o1)N(C)Cc1ccc(Cl)c(Cl)c1` (centres undefined) the value was 26.3% (active).
On to `COc1cccc(OC)c1C(=O)N1CCN(Cc2cccnc2)CC1`, for which the inhibition was 1.8%.
For `Cc1coc2c(O)cc3c(c12)OC1(N2CCCCC2)C(=O)NCCCC31` (centres undefined) the value was 26.1% (active); for `COc1ccc(O)c(/C=N/N=C/c2cccc([N+](=O)[O-])c2)c1`, 6.7%; for `COc1ccccc1CCNS(=O)(=O)c1cc2c3c(c1)C(C)C(=O)N3CCC2` (centres undefined), -11.3%.
For `CC1O[C@H](OC2C(COC3OC(CO)C(O)[C@H](O)C3O)OC(OC3CC[C@]4(C)C(CC[C@@]5(C)[C@@H]4C=C[C@]46OC[C@@]7(CCC(C)(C)C[C@H]74)C(O)C[C@@]56C)C3(C)C)C(O)C2O)C(O)C(O)C1O` (some centres undefined) the value was 23.7% (active); for `CC1CCCC(N2CCN(C(=O)c3ccc(F)cc3)CC2)C1` (centres undefined), 1.1%; for `Cc1ccc(-n2c(C)cc(/C=N\NC(=O)CC(=O)NC(C)C)c2C)cc1`, 32.4% (active).
The value for `CC1(C(=O)Nc2ccc3c(c2)OCCO3)CN(S(C)(=O)=O)CC(=O)N1Cc1cccc(F)c1` (centres undefined) was -4.8%.
With `Cc1c(CC(=O)N2CCN(C(=O)C3COc4ccccc4O3)CC2)c(=O)oc2c(O)c(O)ccc12` (centres undefined), the inhibition was -49.5%.
The value for `CN(C)/C(=N\OC(=O)c1ccccc1)c1nonc1N` was 2%; that for `Cc1nnc(SCC(=O)NC(=O)NC2CCCC2)n1N` was 30.1% (active); that for `O=C(O)c1ccc(F)c(S(=O)(=O)Nc2ccccc2)c1` was -11.7%.
The value for `CC1CC(C)CN(S(=O)(=O)c2ccc(C(=O)NN3CCOCC3)cc2)C1` (centres undefined) was -2.9%.
The value for `CCC(C(=O)NC1CCCC1)N(C(=O)c1snc(C(N)=O)c1N)c1ccc2c(c1)OCCO2` (centres undefined) was 5.9%.
As for `O=C(CCNC(=O)C1CCN(S(=O)(=O)c2ccccc2)CC1)NC1CC1`, the inhibition was -0.4%.
For `Cc1coc2c1c(C)cc1oc(=O)c(CC(=O)NCC(=O)N[C@H](C(=O)O)C(C)C)c(C)c12` the value was -3.3%; for `CC(=O)N1c2ccc(S(=O)(=O)N3CCC(C(=O)NC4CCCC(C)C4C)CC3)cc2CC1C` (centres undefined), 1.3%.
In the case of `CCN(CC)S(=O)(=O)c1ccc(C(=O)N2CCN(C3=NS(=O)(=O)c4ccccc43)CC2)cc1`, the inhibition is -0.8%.
As to `Cc1n[nH]c(=O)n1-c1ccc(Oc2ccccc2)cc1`, the inhibition was 20%.
`Cc1ccc(S(=O)(=O)N(CC(=O)Nc2cccnc2)c2ccc(Br)cc2)cc1`: the inhibition was 0.4%.
The value for `CC1CCCCN1CCCNC(=O)Cn1ncc2c([nH]c3ccccc32)c1=O` (centres undefined) was 6.7%; that for `CC1CCC(NC(=O)CN(C)S(=O)(=O)c2ccc3c(c2)c(=O)n(C)c(=O)n3C)CC1` (centres undefined) was 25.4% (active); that for `COc1ccc(Cl)cc1S(=O)(=O)N1CCC(O)(c2ccc(Cl)cc2)CC1` was 3%.
The value for `CCN(CC)P(=O)(C(NC(=O)OC)C(F)(F)C(F)(F)C(F)(F)C(F)F)N(CC)CC` (centres undefined) was 0.3%.
For `CC(=O)N/C(=C\c1ccccc1)C(=O)OC(C)C(=O)N(C)c1ccccc1` (centres undefined) the value was 6.8%; for `COCCNC(=O)c1ccc2c(c1)ncn2-c1ccc(C)c(Cl)c1`, 37.8% (active).
Take `CCCC(=O)NC(Nc1ccccc1OC)C(Cl)(Cl)Cl` (centres undefined): the inhibition was -6.4%.
Take `CCN(CC)CCN1C(=O)C2C(C(=O)Nc3ccc(Br)cc3)C3C=CC2(O3)C1C(=O)NC1CCCCC1` (centres undefined): the inhibition was 10%.
For `COc1ccc(NC(=O)C2C3CCC(O3)C2C(=O)O)cc1OC` (centres undefined) the value was 4.9%.
For `CC(=O)C(C)n1cnc2scc(-c3ccc(C)cc3)c2c1=O` (centres undefined), the inhibition was 7.4%.
For `CC(C)(C)OC(=O)C[C@@H]1C/C=C\C[C@@H](CC(=O)N(CCO)Cc2ccccc2)C(=O)N[C@H](Cc2ccccc2)COC1=O` the value was -9.4%; for `COc1cc(OC)c2c(-c3cccc(-c4cccc(N)c4)c3)cc(=O)oc2c1`, -8.2%; for `COC(=O)C1(C(=O)OC)C[C@H](c2ccccc2)N(Cc2ccccc2OC)[C@@H]1c1ccccc1`, 18.8%.
For `Cc1ccc(S(=O)(=O)N(CC(O)CN2CCCCC2)c2cccc([N+](=O)[O-])c2)cc1` (centres undefined) the value was -0.8%; for `CCOC(=O)C1=CC[C@@H](c2ccccc2)N(S(=O)(=O)c2ccc(C)cc2)[C@H]1c1cccc(OC)c1`, 26% (active).
Turning to `CCCC(C(=O)n1nc(C)cc1C)C(NS(=O)(=O)c1ccc(C)cc1)c1ccccc1` (centres undefined), the inhibition was -0.9%.
For `Cc1cc(C)cc(N(CC(=O)N2CC=C(c3ccccc3)CC2)S(=O)(=O)c2c(C)noc2C)c1` the value was -1.1%; for `O=C(CSc1nccn1-c1cccc(F)c1)NC1CCCC1`, -2.9%; for `CCOC(=O)CSc1nccc(N(C)C)c1C#N`, 25.2% (active).
For `CC(OC(=O)c1cccnc1Cl)C(=O)NC1CCCCC1` (centres undefined) the value was 0.1%; for `CNc1nc(=O)n(C2CCCO2)cc1C` (centres undefined), -12.3%.
For `Cc1cc(C(=O)COc2ccccc2[N+](=O)[O-])c(C)n1-c1cccc(S(=O)(=O)N2CCOCC2)c1` the value was -14.8%; for `Cc1cccc(N2CCN(C(=O)c3cnn4c(C(F)F)cc(-c5ccccc5)nc34)CC2)c1C`, 3.9%; for `CC(=O)Cn1ncc(N2CCOCC2)c(Br)c1=O`, -5.8%.
Turning to `COc1c(O)ccc2c1CN1CCc3cc4c(cc3C1C2)OCO4` (centres undefined), the inhibition was 30% (active).
The value for `CCOc1cc(CNCCN(C)C)c(Cl)cc1OCC(=O)NCCc1ccccc1` was -1.5%; that for `O=C(NC(=O)c1ccccc1N1CCCCC1)Nc1ccc(Br)cc1` was 5.9%.
The value for `COc1ccc(Cl)cc1NC(=O)CN(C)C(=O)CCCc1c[nH]c2ccccc12` was 7.5%; that for `O=C(C[C@H]1CC[C@H]2[C@@H](COC[C@H](O)CN2C(=O)c2ccccn2)O1)N1CCN(c2ccccc2)CC1` was 2.2%.
The value for `COc1ccc(C(=O)COC(=O)c2ccc([N+](=O)[O-])s2)cc1OC` was 24.3% (active).
Regarding `Cc1cc(=O)oc2c(C)c(OCC(=O)NCCN3CCOCC3)ccc12`, the inhibition was 25.8% (active).

The inhibition is the relative decrease from the control value, in per cent.
